Data published in PubChem BioAssay (NCATS).
Results filed as inconclusive are left out. Where a call stands in place of a potency, no number is given. A number with no mark means an inactive call. Activity calls are given as the source filed them. Calls follow the shape of the dose curve; as a rule, active = well fitted curve in the direction sought with a large enough effect; inconclusive = small, poorly fitted or top-dose-only effect, or another doubt; inactive = no such curve, though single readings can be large; an effect the other way counts as inactive or inconclusive.

Experiments:
[1] = target: Rap guanine nucleotide exchange factor 3 (Homo sapiens) (UniProt O95398); test: Confirmatory qHTS for antagonist of cAMP-regulated guanine nucleotide exchange factor 3 (EPAC1) (AID 1645880); also: nearly all actives have a fitted effect of over 55% in size; also: potency is read from the fitted curve at half-maximal effect
Procedure, shortened: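 Nucleotide exchange uses 100 nM EPAC1, 250 nM RAP1B-BODIPY-GDP and 50 uM GDP, with compounds in a concentration-titration series. After 5 min at room temperature, fluorescence (480 nm ex/540 nm em) is read every 5 min for 30 min. Data are normalized to control ATA and DMSO.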

[2] = target: Rap guanine nucleotide exchange factor 3 (Homo sapiens) (UniProt O95398); test: Confirmatory qHTS for agonist of cAMP-regulated guanine nucleotide exchange factor 3 (EPAC1) (AID 1645881); also: nearly all actives have a fitted effect of over 75% in size; also: potency is read from the fitted curve at half-maximal effect;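 as to activation: EPAC1 catalysed release of BODIPY-GDP from Rap1B seen as fluorescence loss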
[3] = target: Rap guanine nucleotide exchange factor 4 (Homo sapiens) (UniProt Q8WZA2); test: Confirmatory qHTS for agonist of cAMP-regulated guanine nucleotide exchange factor 4 (EPAC2) (AID 1645884);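 also: nucleotide exchange releases bodipy-GDP from Rap1 and this lowers its fluorescence; nearly all actives have a fitted effect of over 65% in size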; also: potency is read from the fitted curve at half-maximal effect
[4] = target: Rap guanine nucleotide exchange factor 4 (Homo sapiens) (UniProt Q8WZA2); test: Confirmatory qHTS for antagonist of cAMP-regulated guanine nucleotide exchange factor 4 (EPAC2) (AID 1645885); also: nearly all actives have a fitted effect of over 25% in size; also: potency is read from the fitted curve at half-maximal effect
[5] = target: Rap guanine nucleotide exchange factor 3 (Homo sapiens) (UniProt O95398); test: Counterscreen qHTS for antagonist of cAMP-regulated guanine nucleotide exchange factor 3 (EPAC1) (AID 1645888);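 also: fluorescence loss as bound BODIPY-GDP is released from Rap1B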
Procedure, shortened: (§1)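 Rap1B-BODIPY-GDP 250 nM + GDP 50 uM; cpds 7-pt, final 9.74 nM–152 uM (activator mode) or from 7.32 nM upwards (inhibitor mode); RT; FI 480/540 nm at 5 and 30 min, then ± cAMP, reread.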

[6] = target: Rap guanine nucleotide exchange factor 3 (Homo sapiens) (UniProt O95398); test: Counterscreen qHTS for agonist of cAMP-regulated guanine nucleotide exchange factor 3 (EPAC1) (AID 1645889); also: nearly all actives have a fitted effect of over 40% in size; also: potency is read from the fitted curve at half-maximal effect
Procedure, shortened: as §1

Rap guanine nucleotide exchange factor 4 (Homo sapiens), sequence (Q8WZA2 whole entry, looked up): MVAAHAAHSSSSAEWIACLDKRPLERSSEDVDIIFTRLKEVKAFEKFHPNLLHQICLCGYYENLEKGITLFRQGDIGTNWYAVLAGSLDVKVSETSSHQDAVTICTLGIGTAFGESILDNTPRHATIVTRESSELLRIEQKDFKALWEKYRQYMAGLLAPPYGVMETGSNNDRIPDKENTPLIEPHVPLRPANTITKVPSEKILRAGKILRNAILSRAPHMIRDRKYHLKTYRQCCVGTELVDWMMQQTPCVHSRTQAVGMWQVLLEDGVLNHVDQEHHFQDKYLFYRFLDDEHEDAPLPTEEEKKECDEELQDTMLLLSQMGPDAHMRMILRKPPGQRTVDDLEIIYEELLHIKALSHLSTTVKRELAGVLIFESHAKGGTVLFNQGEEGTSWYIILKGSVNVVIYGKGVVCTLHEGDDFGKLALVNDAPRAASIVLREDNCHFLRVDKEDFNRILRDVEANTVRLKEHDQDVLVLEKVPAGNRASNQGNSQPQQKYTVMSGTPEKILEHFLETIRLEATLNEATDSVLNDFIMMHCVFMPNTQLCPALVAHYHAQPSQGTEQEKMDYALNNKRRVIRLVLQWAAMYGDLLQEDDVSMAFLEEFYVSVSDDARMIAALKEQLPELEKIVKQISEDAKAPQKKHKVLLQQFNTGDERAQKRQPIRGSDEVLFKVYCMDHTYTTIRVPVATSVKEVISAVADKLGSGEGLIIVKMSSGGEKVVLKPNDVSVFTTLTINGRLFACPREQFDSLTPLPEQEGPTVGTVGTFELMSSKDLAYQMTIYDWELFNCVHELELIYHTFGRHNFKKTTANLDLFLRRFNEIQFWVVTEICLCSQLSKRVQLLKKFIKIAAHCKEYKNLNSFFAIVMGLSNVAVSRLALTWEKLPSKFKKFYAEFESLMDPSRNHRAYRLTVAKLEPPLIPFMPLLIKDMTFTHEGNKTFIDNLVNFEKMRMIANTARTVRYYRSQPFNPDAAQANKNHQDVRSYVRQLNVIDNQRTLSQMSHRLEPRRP
Rap guanine nucleotide exchange factor 3 (Homo sapiens), sequence (O95398 whole entry, looked up): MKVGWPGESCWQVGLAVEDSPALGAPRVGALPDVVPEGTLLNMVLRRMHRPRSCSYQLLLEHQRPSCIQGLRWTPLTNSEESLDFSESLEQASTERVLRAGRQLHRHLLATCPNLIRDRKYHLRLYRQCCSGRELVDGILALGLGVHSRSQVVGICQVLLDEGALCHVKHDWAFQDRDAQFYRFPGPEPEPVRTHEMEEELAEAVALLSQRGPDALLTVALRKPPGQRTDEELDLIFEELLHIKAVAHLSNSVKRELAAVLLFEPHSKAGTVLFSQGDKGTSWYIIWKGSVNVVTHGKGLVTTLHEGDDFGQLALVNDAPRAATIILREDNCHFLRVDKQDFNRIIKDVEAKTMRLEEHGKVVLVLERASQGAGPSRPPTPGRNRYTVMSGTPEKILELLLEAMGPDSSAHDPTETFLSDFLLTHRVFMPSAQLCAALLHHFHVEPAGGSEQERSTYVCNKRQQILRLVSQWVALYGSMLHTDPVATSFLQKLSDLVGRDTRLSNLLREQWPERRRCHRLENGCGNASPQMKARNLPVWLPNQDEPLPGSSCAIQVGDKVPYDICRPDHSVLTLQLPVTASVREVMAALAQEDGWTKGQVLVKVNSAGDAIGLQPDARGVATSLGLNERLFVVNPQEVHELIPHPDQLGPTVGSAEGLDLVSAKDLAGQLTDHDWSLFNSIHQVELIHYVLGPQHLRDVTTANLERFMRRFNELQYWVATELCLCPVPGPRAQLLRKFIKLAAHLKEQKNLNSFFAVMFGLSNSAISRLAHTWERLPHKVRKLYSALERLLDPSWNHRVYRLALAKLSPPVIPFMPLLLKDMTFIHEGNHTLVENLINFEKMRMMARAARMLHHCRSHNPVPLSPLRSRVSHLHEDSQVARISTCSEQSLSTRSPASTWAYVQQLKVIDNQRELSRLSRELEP

CC1S/C(=N/N=C2CCC(C(C)(C)C)CC2)NC1=O (stereo not drawn)
Potency [1]: inactive | Potency [2]: inactive | activation [3]: -7.78% [at 17.1 µM, percent relative to cAMP agonist control] | Potency [4]: inactive | activity change, negative = inhibition [5]: 2.96% [at 30.8 µM] | activation [6]: 18.6% [at 30.8 µM]

COCOCCn1cc(CN2CCS(=O)(=O)N(Cc3ccc(-c4ccc(Cl)cc4)cc3)C(CC(C)C)C2=O)nn1 (stereo not drawn)
Potency [1]: inactive | Potency [2]: inactive | Potency [3]: inactive | Potency [4]: inactive | Potency [5]: inactive | Potency [6]: inactive

COc1ccc(C(=O)NCCONC(=O)c2ccc(OC)cc2)cc1
Potency [1]: inactive | Potency [2]: inactive | Potency [3]: inactive | Potency [4]: inactive | Potency [5]: inactive | Potency [6]: inactive

O=C(c1ccc(CSCc2ccccc2F)o1)N1CCN(c2ccc(N3CCOCC3)nn2)CC1
Potency [1]: inactive | Potency [2]: inactive | activation [3]: 3.73% [at 17.1 µM, percent relative to cAMP agonist control] | Potency [4]: inactive | activity change, negative = inhibition [5]: -4.38% [at 30.8 µM] | activation [6]: 14.5% [at 30.8 µM]

COC(=O)c1cc2sc(C)cc2n1Cc1cccc(OC)c1
Potency [1]: inactive | Potency [2]: inactive | Potency [3]: inactive | Potency [4]: inactive | Potency [5]: inactive | Potency [6]: inactive

COc1ccccc1NC(=O)C(C)OC(=O)COc1cccc2c1OC(C)(C)C2 (stereo not drawn)
Potency [1]: inactive | Potency [2]: inactive | activation [3]: 2.07% [at 17.1 µM, percent relative to cAMP agonist control] | Potency [4]: inactive | activity change, negative = inhibition [5]: -14.5% [at 30.8 µM] | activation [6]: 7.64% [at 30.8 µM]

COC(=O)c1cc(OC)nc2ccc(Br)cc12
Potency [1]: inactive | Potency [2]: inactive | Potency [3]: inactive | Potency [4]: inactive | Potency [5]: inactive | Potency [6]: inactive

COc1ccccc1OCCCSc1nc(-c2ccc(C(C)(C)C)cc2)nc2cc(=O)[nH]n12
Potency [1]: 67.5 µM (active) | Potency [2]: inactive | Potency [3]: inactive | Potency [4]: inactive | Potency [5]: inactive | Potency [6]: inactive

CCN(CC)c1nc(C)nc2c1sc(=S)n2C
Potency [1]: inactive | Potency [2]: inactive | Potency [3]: inactive | Potency [4]: inactive | Potency [5]: inactive | Potency [6]: inactive

Cc1[nH]n(-c2ccccc2)c(=O)c1C(c1cc(Cl)ccc1O)c1c(C)[nH]n(-c2ccccc2)c1=O
Potency [1]: 75.7 µM (active) | Potency [2]: inactive | Potency [3]: inactive | Potency [4]: inactive | Potency [5]: inactive | Potency [6]: 2.51 µM (active)

CCc1ccc(/C=C2\SC(=S)N(CCC(=O)Nc3cc(C)on3)C2=O)cc1
Potency [1]: inactive | Potency [2]: inactive | Potency [3]: inactive | Potency [4]: inactive | Potency [5]: inactive | Potency [6]: inactive

COc1cc(/C=C2\SC(=S)N(NS(=O)(=O)c3ccc(C)cc3)C2=O)cc(OC)c1OC
Potency [1]: 26.9 µM (active) | Potency [2]: inactive | Potency [3]: inactive | Potency [4]: 33.8 µM (active) | Potency [5]: inactive | Potency [6]: inactive

CCCOc1ccccc1Cn1c(=O)oc2ccccc21
Potency [1]: inactive | Potency [2]: inactive | Potency [3]: inactive | Potency [4]: 9.53 µM (active) | Potency [5]: inactive | Potency [6]: inactive

O=C(O)c1cccc(N/N=C/c2cc(Br)cc(Br)c2O)c1
Potency [1]: 75.7 µM (active) | Potency [2]: inactive | Potency [3]: inactive | Potency [4]: 67.5 µM (active) | Potency [5]: inactive | Potency [6]: inactive

CCOC(=O)CN1C(=O)c2ccccc2Sc2ncccc21
Potency [1]: inactive | Potency [2]: inactive | activation [3]: 0% [at 17.1 µM, percent relative to cAMP agonist control] | Potency [4]: inactive | Potency [5]: inactive | Potency [6]: inactive

COc1cccc2c(N/N=C/c3ccco3)cc(C)nc12
Potency [1]: inactive | Potency [2]: inactive | Potency [3]: inactive | Potency [4]: inactive | Potency [5]: inactive | Potency [6]: inactive

COc1cccc(C2c3[nH]c4ccccc4c3CCN2Cc2ncc[nH]2)c1 (stereo not drawn)
Potency [1]: inactive | Potency [2]: inactive | activation [3]: 1.64% [at 17.1 µM, percent relative to cAMP agonist control] | Potency [4]: inactive | activity change, negative = inhibition [5]: -8.75% [at 30.8 µM] | activation [6]: 15.1% [at 30.8 µM]

CC(NCc1cccn1C)c1ccccc1 (stereo not drawn)
Potency [1]: inactive | Potency [2]: inactive | Potency [3]: inactive | Potency [4]: inactive | Potency [5]: inactive | Potency [6]: inactive

CCOc1ccc(CCNC(=O)c2cccc(S(=O)(=O)N3CCCCC3)c2)cc1OCC
Potency [1]: inactive | Potency [2]: inactive | Potency [3]: inactive | Potency [4]: inactive | Potency [5]: inactive | Potency [6]: inactive

CC(=O)C1=C(O)C(=O)N(c2cccc(Br)c2)C1c1ccc(Br)cc1 (stereo not drawn)
Potency [1]: 37.9 µM (active) | Potency [2]: inactive | Potency [3]: inactive | Potency [4]: inactive | Potency [5]: inactive | Potency [6]: inactive

COc1ccccc1Cc1nc2ccccc2nc1SCC(=O)Nc1ccccc1C(F)(F)F
Potency [1]: inactive | Potency [2]: inactive | Potency [3]: inactive | outcome [4]: inactive [at 12.7 µM] | Potency [5]: inactive | Potency [6]: inactive

CN1C(=O)/C(=C\c2ccc(N(C)C)cc2)OC1=S
Potency [1]: inactive | Potency [2]: inactive | Potency [3]: inactive | Potency [4]: inactive | Potency [5]: inactive | Potency [6]: 15.8 µM (active)

CC1(C)Cc2ccccc2-c2nnc(-c3ccc4ccccc4n3)n21
Potency [1]: inactive | Potency [2]: inactive | Potency [3]: inactive | Potency [4]: inactive | Potency [5]: inactive | Potency [6]: inactive

O=C(Nc1ccc2nc(-c3ccc4nc[nH]c4c3)[nH]c2c1)c1cccs1
Potency [1]: inactive | Potency [2]: inactive | activation [3]: 3.61% [at 17.1 µM, percent relative to cAMP agonist control] | Potency [4]: inactive | activity change, negative = inhibition [5]: 8.72% [at 30.8 µM] | activation [6]: 15.6% [at 30.8 µM]

Cc1nc(=O)c(-c2ccccc2)c(C)n1CCCCCC(=O)O
Potency [1]: inactive | Potency [2]: inactive | activation [3]: 0.623% [at 17.1 µM, percent relative to cAMP agonist control] | Potency [4]: inactive | activity change, negative = inhibition [5]: -38.6% [at 30.8 µM] | activation [6]: 4.21% [at 30.8 µM]

Cc1ccccc1CN1C(=O)c2ccccc2Sc2ccc(C(=O)O)cc21
Potency [1]: inactive | Potency [2]: inactive | Potency [3]: inactive | Potency [4]: inactive | Potency [5]: inactive | Potency [6]: inactive

Cn1c(=O)c2nc3ccc(NC(=O)C(F)(F)F)cc3nc2n(C)c1=O
Potency [1]: 84.9 µM (active) | Potency [2]: inactive | Potency [3]: inactive | Potency [4]: inactive | Potency [5]: inactive | Potency [6]: inactive

N#Cc1c(-c2ccccc2)nc(SCC(=O)N2c3ccccc3Sc3ccccc32)[nH]c1=O
Potency [1]: 19 µM (active) | Potency [2]: inactive | Potency [3]: inactive | Potency [4]: inactive | Potency [5]: inactive | Potency [6]: inactive

S=C(NCCCN1CCOCC1)Nc1cccc(-c2nnc3n2CCCCC3)c1
Potency [1]: inactive | Potency [2]: inactive | Potency [3]: inactive | Potency [4]: inactive | Potency [5]: inactive | Potency [6]: inactive

Cc1nnnn1-c1ccc(CC(=O)O)cc1
Potency [1]: inactive | Potency [2]: inactive | activation [3]: -2.24% [at 17.1 µM, percent relative to cAMP agonist control] | Potency [4]: inactive | activity change, negative = inhibition [5]: -6.83% [at 30.8 µM] | activation [6]: -1.16% [at 30.8 µM]

O=C(N/N=C/c1c(O)n(-c2ccccc2Cl)c(=O)c2ccccc12)c1cccnc1
Potency [1]: 3.38 µM (active) | Potency [2]: inactive | Potency [3]: inactive | Potency [4]: inactive | Potency [5]: inactive | Potency [6]: inactive

C=CCn1c(CSCc2ccc(Cl)cc2Cl)nnc1SCC(=O)Nc1ccc(C(=O)O)cc1
Potency [1]: inactive | Potency [2]: inactive | activation [3]: 0.968% [at 17.1 µM, percent relative to cAMP agonist control] | Potency [4]: inactive | activity change, negative = inhibition [5]: -5.41% [at 30.8 µM] | activation [6]: 4.51% [at 30.8 µM]

O=C(c1ccc2c(c1)N(Cc1ccccc1)CCS2)N1CCCCC1
Potency [1]: inactive | Potency [2]: inactive | Potency [3]: inactive | Potency [4]: inactive | Potency [5]: inactive | Potency [6]: inactive

O=C(CSc1nc2c([nH]c3ccccc32)c(=O)n1-c1ccccc1F)Nc1cccc(Cl)c1
Potency [1]: inactive | Potency [2]: inactive | Potency [3]: inactive | Potency [4]: inactive | Potency [5]: inactive | Potency [6]: inactive

N#CC1=C(O)C(c2ccccc2)n2c1nc(=O)c1ccccc12 (stereo not drawn)
Potency [1]: inactive | Potency [2]: inactive | activation [3]: 0.476% [at 17.1 µM, percent relative to cAMP agonist control] | Potency [4]: inactive | activity change, negative = inhibition [5]: 1.23% [at 30.8 µM] | activation [6]: 1.1% [at 30.8 µM]

O=C(Nc1cccc(Cl)c1)OC1CCCCc2cccnc21 (stereo not drawn)
Potency [1]: inactive | Potency [2]: inactive | activation [3]: 5.07% [at 17.1 µM, percent relative to cAMP agonist control] | Potency [4]: inactive | activity change, negative = inhibition [5]: -21.2% [at 30.8 µM] | activation [6]: 25.6% [at 30.8 µM]

CCC(C(=O)NCc1ccc(OC)c(OC)c1)n1nc(C)c2c(C)n(-c3ccc(C)cc3)nc2c1=O (stereo not drawn)
Potency [1]: inactive | Potency [2]: inactive | Potency [3]: inactive | outcome [4]: inactive [at 12.7 µM] | Potency [5]: inactive | Potency [6]: inactive

CCOc1ccc(Oc2ccccc2NC(=O)CN2C(=O)NC3(CCCC3)C2=O)cc1
Potency [1]: inactive | Potency [2]: inactive | activation [3]: -25.9% [at 17.1 µM, percent relative to cAMP agonist control] | Potency [4]: inactive | activity change, negative = inhibition [5]: -5.88% [at 30.8 µM] | activation [6]: 10.7% [at 30.8 µM]

CN(C)c1ccccc1C(=O)N1CCCC(C(=O)c2ccc3ccccc3c2)C1 (stereo not drawn)
Potency [1]: inactive | Potency [2]: inactive | activation [3]: 10.4% [at 17.1 µM, percent relative to cAMP agonist control] | Potency [4]: inactive | activity change, negative = inhibition [5]: -1.02% [at 30.8 µM] | activation [6]: 21.4% [at 30.8 µM]

c1ccc(-n2nnnc2-n2ccnc2)cc1
Potency [1]: inactive | Potency [2]: inactive | Potency [3]: inactive | Potency [4]: inactive | Potency [5]: inactive | Potency [6]: inactive

N#Cc1cc(C(=O)c2cc(F)ccc2O)cn(-c2nccs2)c1=O
Potency [1]: inactive | Potency [2]: 100 µM (active) | Potency [3]: 112 µM (active) | Potency [4]: inactive | Potency [5]: inactive | Potency [6]: 39.8 µM (active)

O=[N+]([O-])c1ccc(Cc2ccccn2)c([N+](=O)[O-])c1
Potency [1]: inactive | Potency [2]: inactive | Potency [3]: inactive | outcome [4]: inactive; activator; fitted 0.12 uM [at 12.7 µM] | Potency [5]: inactive | Potency [6]: inactive

CCCN(CC(=O)Nc1ccccc1C)C(=O)C1CCN(S(=O)(=O)c2ccccc2C(F)(F)F)CC1
Potency [1]: inactive | Potency [2]: inactive | Potency [3]: inactive | Potency [4]: inactive | Potency [5]: inactive | Potency [6]: inactive
